HP1b chromo inh: inhibitors of HP1-beta chromodomain binding to methylated histone tails | AlphaScreen HP1-beta / biotin-H3K9me3 peptide binding | Potency, µM (titrated, usually from 114 µM), inactives show at the highest dose activity change, negative = inhibition, hits mostly inhibitors | 390,000 compounds, 0.56% hits; note: nearly all actives have a fitted effect of over 70% in size
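AlphaScreen: HP1-beta (50 nM) preformed 30 min with biotin-H3(1-18)K9me3 peptide (50 nM) in PBS pH 7.4, 0.01% Tween-20. Compound added for 30 min at RT, then streptavidin donor/nickel chelate acceptor beads (10 ug/mL) for 30 min.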
L3MBTL1 block: blocks human L3MBTL1; Q9Y468; AlphaScreen L3MBTL1–H3K9me1 peptide binding; Potency, µM (top dose mostly 57.1 µM), for inactives: top-dose activity, negative = inhibition, usual class: inhibitors; 230,000 compounds, 0.66% hits; note: % is set by controls: 0 for no effect and ±100 for the full control effect; nearly all actives have a fitted effect of over 60% in size
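AlphaScreen proximity signal between nickel-chelate acceptor and streptavidin donor beads (final 10 ug/mL) reports binding of 50 nM L3MBTL1 to 75 nM biotin-H3 K9me1 peptide; complex incubated with compounds 30 min at room temperature; cefsulodin titration as control.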
G9a inh: inhibitors of human histone lysine methyltransferase G9a; Q96KQ7; G9a H3K9 monomethylation, AlphaScreen, 2 h; Potency, µM (titrated, usually from 102 µM), for inactives: top-dose activity, negative = inhibition, usual class: inhibitors; 350,000 compounds, 8.8% hits; note: % is set by controls: 0 for no effect and ±100 for the full control effect; nearly all actives have a fitted effect of over 75% in size
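Compounds were preincubated with 20 nM G9a for 15 min, after which biotinylated H3K9 peptide (500 nM) and SAM (20 uM) started a 2 h room-temperature reaction. Monomethylated product was quantified by antibody-based AlphaScreen chemiluminescence.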
BAZ2B inh: BAZ2B (human) inhibition; 360,000 compounds, 4.4% hits; AlphaScreen BAZ2B-H3K14Ac peptide displacement; AID 504333; Potency, µM (top dose mostly 114 µM), for inactives: at the top dose activity change, negative = inhibition, usual class: inhibitors; note: % is set by controls: 0 for no effect and ±100 for the full control effect; nearly all actives have a fitted effect of over 60% in size
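BAZ2B 50 nM plus b-H3(5-23)K14Ac 50 nM, PBS pH 7.4/0.01% Tween-20, 30 min RT; compound added (max 110 uM), 30 min RT; streptavidin donor/Ni-chelate acceptor beads 10 ug/mL final, 20 min dark; AlphaScreen read.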
JMJD2A Tudor: blocks the human JMJD2A Tudor domain; O75164; AlphaScreen JMJD2A-Tudor / H3K4me3 peptide binding; Potency, µM (doses to about 114 µM), without a hit: at the highest dose activity change, negative = inhibition, actives largely listed as inhibitors; 390,000 compounds, 4.4% hits; AID 504339; note: % is set by controls: 0 for no effect and ±100 for the full control effect; nearly all actives have a fitted effect of over 50% in size
Numbers without * were called inactive; ? = inconclusive; · = not tested or not shown; ! = not confirmed by another sample; [ ] = dose if it differs, or a comment. Hits are enriched below; roughly 11% of the tested compounds scored in any of these assays. Calls come from the whole dose curve; as a rule, active = well fitted inhibition curve with a large enough effect; inconclusive = small, poorly fitted or top-dose-only effect; inactive = no such curve, though single readings can be large or run the other way. Potency is the fitted concentration of half-maximal effect.

SMILES	HP1b chromo inh	L3MBTL1 block	G9a inh	BAZ2B inh	JMJD2A Tudor
COc1cc(C2c3c(-c4ccccc4O)n[nH]c3C(=O)N2Cc2ccco2)cc(OC)c1OC (stereo not drawn)	36%	·	·	-15%	-10%
CCCCOc1ccc(NC(=O)CN2CCN(CC)CC2)cc1	?	-1%	11µM*	56µM*	0.79µM*
COc1ccc(CNC(=O)c2ccc3c(c2)N(Cc2cc(C)ccc2C)C(=O)CS3)cc1	10%	·	7%[59 µM]	0%	-9%
Cc1c(C(=O)N(Cc2ccco2)Cc2ccccc2Cl)oc2ccc(F)cc12	40%	·	35%[59 µM]	18%	15%
CCOc1ccc(N(CC(=O)NCCSCc2ccc(Cl)cc2)S(C)(=O)=O)cc1	32%	0%	·	4%	-8%
COc1ccc(-c2sc3cc4c(cc3c2C#CC2(N)CCCCC2)OCO4)cc1	11%	-6%	4%[0.501 µM]	10µM*	25µM*
CCc1ccc(C(c2c(C)nn(-c3ccccc3)c2N)c2c(C)nn(-c3ccccc3)c2N)cc1	-35%	-11%	?	?	56µM*
Cc1cccc(-n2nnnc2SCC(=O)Nc2ccc(N3CCN(C)CC3)cc2)c1	-3%	·	45µM*	?	?
COc1ccc(OC)c(Nc2nc(NCc3ccco3)c3ccccc3n2)c1	?	-10%	?	40µM*	50µM*
Cc1ccc(Cl)cc1-n1ncc2c(Nc3ccc4c(c3)OCCO4)ncnc21	19%	·	8%[59 µM]	-3%	-7%
O=C(CN1CCCC1)N1c2ccccc2Sc2ccc(Cl)cc21	7%	-2%	·	-32%	-24%
Oc1c(Cl)cc(Cl)cc1CNc1nc2ccccc2[nH]1	17%	-9%	-10%	?	-28%
CCC(=O)N1CCc2cc(S(=O)(=O)CCC(=O)Nc3ccc(OC)cc3)ccc21	36%	·	·	-3%	11%
CCOc1ccc(NC(=O)CN(C)C(=O)Cn2cnc3c2c(=O)n(C)c(=O)n3C)cc1OCC	22%	-1%	50µM*	-4%	1%
COC1(C)CC2C(CC1OC(=O)c1cc([N+](=O)[O-])cc([N+](=O)[O-])c1)C2(C)C (stereo not drawn)	?	-21%	13µM*	7.1µM*	25µM*
O=C(NC1CCCCC1)c1ccc2c(c1)N(Cc1ccccc1Cl)C(=O)c1ccccc1S2	26%	·	5%[59 µM]	0%	-15%
CC(/C=N/n1c(-c2ccc(C)cc2)n[nH]c1=S)=C\c1ccco1	?	-14%	1.3µM*	-29%	?
Cc1nn(-c2ccccc2)c(=S)n1-c1ccccc1	37%	·	-29%[12.7 µM]	7%	1%
CN(C[C@H](Cc1ccccc1)N(C[C@H](Cc1cccc2ccccc12)N(CCc1ccccc1)N=O)N=O)N=O	7%	·	?	71µM*	?
COCCCn1c(=O)/c(=C\c2cccc(OC)c2OC)s/c1=C(/C#N)C(=O)Nc1ccc(C(=O)O)cc1	6%	-11%	-21%[59 µM]	45µM*	-9%[11.4 µM]
CCC1CN(C(=O)C2CCN(S(=O)(=O)c3c(C)noc3/C=C/c3ccccc3F)CC2)c2cc(Cl)ccc2O1 (stereo not drawn)	22%[57 µM]	·	-3%[59 µM]	2%	-10%
Cc1ccc(NC(=O)CN(C)S(=O)(=O)c2ccc3c(c2)CCC(=O)N3)c(C)c1	25%	·	5%[59 µM]	-13%	-12%
CCOC(=O)c1c(NC(=O)c2cc(-c3ccc(OC)cc3)on2)sc(C)c1C	-4%	·	8.9µM*	-1%	14%
CCCn1c(SCC(=O)N2CCCCC2)nnc1C(C)C	?	8%	·	-2%	25µM*
Cc1ccc(CNC(=O)CCS(=O)(=O)c2cccc3nsnc23)cc1	20%	·	8%[12.7 µM]	12%	-12%
SMILES	HP1b chromo inh	L3MBTL1 block	G9a inh	BAZ2B inh	JMJD2A Tudor
CCC(C)NC(=O)CCc1c(C)nc2cc(-c3ccc(OC)cc3OC)nn2c1C (stereo not drawn)	29%	·	4%[59 µM]	-4%	-14%
O=C(NNc1cc(Cl)cc(Cl)c1)C1CCC1	20%	-2%	?	4%	-7%
CC(=O)c1ccc(OCC(O)CN2CCN(Cc3ccc4c(c3)OCO4)CC2)cc1 (stereo not drawn)	48%	4%	?	-10%	63µM*
CCOc1ccc(C(=O)NCc2ccc3c(c2)CCN3C(=O)c2ccc(C)cc2)cc1OCC	7%	·	3%[59 µM]	-10%	-19%
CCOc1ccccc1NC(=O)CSc1nc2ccccc2c2nc(CCn3cncc3C)nn12	21%	·	?	56µM*	-26%
Cc1cc(C(=O)NC2CCCc3c2cnn3-c2ccc(C(C)(C)C)cc2)n[nH]1 (stereo not drawn)	32%	·	6%	0%	-4%
CCc1ccc(-n2c(SCC(=O)N3Cc4ccccc4CC3C(=O)O)nnc2-c2ccncc2)cc1 (stereo not drawn)	46%	3%	·	-1%	?
CC1=NN(c2ccccc2)C(=O)/C1=C/c1ccc(-c2ccc(C)c(C(=O)O)c2)o1	?	·	·	·	40µM*
Cc1nnc(N2CCN(c3cccc(C(F)(F)F)c3)CC2)c2c1nnn2Cc1ccccc1	34%	·	8%[59 µM]	1%	-12%
CCc1ccc(N=c2c([N+](=O)[O-])nn(-c3ccc4c(c3)OCCO4)n2O)cc1	?	·	18µM*	25µM*	32µM*
Cc1csc(C(C)N(C)C(=O)c2ccc(OC3CCN(Cc4ccccn4)CC3)cc2)n1 (stereo not drawn)	8%	·	71µM*	?	-24%
COc1ccccc1C(=O)Nc1ccnn1C1CCN(CCCC2CCCC2)CC1	32%	·	10%[59 µM]	-28%	-15%
Cc1ccc(NC(=O)c2sc(N)nc2C)cc1	38%	·	19%	-4%	-13%
Cc1ccccc1CN(C)C1CCN(C)CC1	35%	-7%	·	15%	-1%
CCOc1cccc(OCCOCCN(C)Cc2ccccc2)c1	21%	·	-5%[12.7 µM]	2%	-4%
O=[N+]([O-])c1ccc2nc(NS(=O)(=O)c3ccc(Cl)cc3)sc2c1	7%	·	14µM*	?	-33%
Cc1ccc(N2NC(=O)/C(=C/c3ccc(-c4ccc(Cl)c(C(=O)O)c4)o3)C2=O)cc1C	-3%	-25%	?	?	-24%
Cc1cccc(NNC(=O)c2c(F)cccc2Cl)c1	54%	4%	71µM*	-9%	-3%
COC(=O)C1CCC(=S)N1C(=O)c1ccccc1 (stereo not drawn)	42%	3%	45µM*	-30%	-1%
Cc1ccc(Cl)cc1NC(=O)C(C)n1nc(-c2ccccc2)ccc1=O (stereo not drawn)	1%	·	-5%[59 µM]	-15%	?
COc1cc(-c2nc3ccc(C)cn3c2Nc2ccc3c(c2)OCCO3)ccc1O	50µM*	?	22µM*	14µM*	?
Cc1cc(C)nc(SCCCNCc2ccccc2)n1	28%	·	50µM*	-38%	-15%
OC(COc1cccc2ccccc12)CN1CCOCC1 (stereo not drawn)	21%	·	·	·	-8%
Cc1cccc(-c2nc(C)c(CCNC(=O)C(=O)Nc3cccc(Cl)c3C)s2)c1	22%[57 µM]	·	6%[59 µM]	3%	0%
Cc1cccc(CS(=O)(=O)CC2Nc3ccc(C(=O)NCc4ccccc4Cl)cc3NC2=O)c1 (stereo not drawn)	2%	·	?	-7%	-14%

From PubChem
